m-calpain inh = inhibitors of pig calpain II | 0.37% of 220,000 active | AID 1236 | inhibition, % at 16 µM | purified calpain II, fluorogenic peptide substrate, 30 min;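 active means inhibition above about 50%, limit read from the data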
Efa HMGR inh = E. faecalis class II HMG-CoA reductase inhibition. purified E. faecalis HMGR, NADPH absorbance 340 nm kinetic. inhibition, % at 10 µM. 0.41% of 190,000 active. AID 1066;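 active means inhibition above a set limit, the median over all tested compounds plus 3 SD, cut at about 9.5% in these data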;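 further: enzyme runs in reverse so mevalonate oxidation gives rising NADPH absorbance; 0% = complete reaction with DMSO and 100% = background rate lacking mevalonate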
14-3-3 Bad PPI = disrupts binding of bovine 14-3-3 zeta to phospho-Bad peptide; AID 781; inhibition, % at 21.7 µM; P63103; TR-FRET 14-3-3zeta/Dy647-pBad peptide displacement, 1 h; 0.71% of 220,000 active;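 active means inhibition above about 70%, limit read from the data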;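 further: 0% = full 14-3-3 plus peptide FRET controls and 100% = background without 14-3-3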
ROMK mod = modulators of human ROMK potassium channel; 2% of 130,000 active; B-score at 10 µM; Tet-inducible ROMK, thallium flux fluorescence; actives lie on both sides; P48048;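 active means signal ratio slope over the read window, or its plate-corrected B-score, at least 3 SD from the plate mean, either direction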;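 further: B-score of the F/F0 ratio slope over 7 to 12 s after thallium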
Target sequence (P48048 whole entry, looked up): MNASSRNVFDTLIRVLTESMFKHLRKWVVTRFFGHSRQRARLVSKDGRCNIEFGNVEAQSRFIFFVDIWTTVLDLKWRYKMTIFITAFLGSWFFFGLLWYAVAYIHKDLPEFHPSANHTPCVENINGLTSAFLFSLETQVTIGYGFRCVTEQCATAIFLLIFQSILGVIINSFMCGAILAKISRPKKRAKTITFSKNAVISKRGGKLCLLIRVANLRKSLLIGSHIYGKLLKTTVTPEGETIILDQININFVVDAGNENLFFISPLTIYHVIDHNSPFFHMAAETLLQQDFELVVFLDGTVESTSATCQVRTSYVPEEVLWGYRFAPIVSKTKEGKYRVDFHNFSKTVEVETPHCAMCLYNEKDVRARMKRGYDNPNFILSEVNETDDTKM
L929 necroptosis = L929 zVAD cell death inhibition | AID 1377 | viability rescue, % at 10 µM | L929 zVAD necroptosis rescue, ATP luminescence, 24 h; with zVAD 60 µM | 0.38% of 220,000 active;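 active means activation, scaled between plate controls, above about 75%, limit read from the data; inactive means activation under that limit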;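 further: 0% = zVAD with DMSO and 100% = DMSO alone without zVAD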
TNF necrop inh = blocks TNF-alpha induced death of Jurkat FADD-/- cells; Jurkat FADD-/- TNF necroptosis rescue, ATP luminescence, 24 h; 0 = TNF only, 100 = no-TNF cells; activation (protection from cell death), % at 10 µM; 0.068% of 220,000 active;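 active means activation, meaning protection from cell death, of at least 50% relative to plate controls; inactive means activation below 50%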;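 further: necroptosis triggered by 40 ng/mL TNF-alpha added together with compound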
Numbers without * were called inactive; i = inactive; nt = no result given; [ ] = another dose, or the depositor's remark. Sampled rows, rich in hits. Any-hit rate of the full collection: about 3%.

SMILES	m-calpain inh	Efa HMGR inh	14-3-3 Bad PPI	ROMK mod	L929 necroptosis	TNF necrop inh
Cc1cccc(NC(=O)NCc2ccc3[nH]c(C)cc3c2)c1	97*	-4	-7	-0.16	0	2
CCOC(=O)c1nc(Nc2ccc(N3CCC(C)CC3)cc2)c2ccccc2n1	-2	0	-10	nt	7	1
NNC(=O)c1ccc(O)cc1O	-14	3	-10	-0.13	1	0
CCOC(=O)Cc1nn(Cc2ccccc2)c(=O)c2ccccc12	-3	14*	-5	-0.27	0	-1
Cc1ccsc1/C=C1/NC(=O)N(Cc2ccc(F)cc2)C1=O	-9	15*	-9	0.19	0	-2
Cc1cc(C(=O)NNC(=O)NC(C)C)no1	15	nt	4	-0.67	0	2
Cc1ccc(-c2ccc(C(=O)O)[nH]2)cc1	-6	-3	-9	0.3	1	0
CCOC(=O)c1cnc(-n2nc(C)cc2C)nc1Nc1ccc(OC)cc1	54*	-3	-6	0.87	0	-3
Fc1ccc(/C=N/Nc2ccccn2)cc1	5	0	-17	0.86	73	17
CCOC(=O)c1sc(NC(=O)CCN2CCN(CC)CC2)c(C(=O)OCC)c1C	3	0	-5	-0.15	-1	-1
CCOc1ccc(NC(=S)N(CCc2c(C)[nH]c3ccccc23)Cc2cccnc2)cc1	5	-1	-8	1	nt	3
COc1ccc(NC(=O)CSc2nc(C)cc(C)n2)cc1	29	-5	-2	0.34	0	1
Cc1ccc(NC(=O)COC(=O)c2cccc3c(=O)c(C)c(-c4ccccc4)oc23)cc1	20	-4	-10	-1	1	2
O=C1c2cccc3cc([N+](=O)[O-])cc(c23)C(=O)N1/N=C/c1ccc(O)cc1O	30	nt	97*	0.37	2	-4
CC(C)c1nnc(NC(=O)c2cccnc2)s1	12	-7	-4	0.44	1	0
COc1ccc(CN(C)CCc2ccccn2)cc1OC	-12	-6	63	nt	0	0
CCOc1ccc(-c2cc(C(=O)NCC3CCCO3)c3ccccc3n2)cc1 (centres undefined)	-474	-3	11	-0.83	0	1
COc1ccc(CNc2nc3c(c(=O)n(Cc4ccc(Br)cc4)c(=O)n3C)n2C)cc1	89*	-3	-7	-1.2	1	-12
CC(C)CNC(=O)c1c(N)n(/N=C/c2cccnc2)c2nc3ccccc3nc12	nt	nt	nt	0.24	nt	nt
CS(=O)(=O)N1CCC(C(=O)c2cccc(Cl)c2)CC1	10	-5	8	nt	0	-1
Cc1ccccc1C(=O)NNC(=S)NC(=O)c1ccc(Cl)cc1Cl	-34	-2	-2	4.9*	0	0
CCOc1cc(C(=O)N/N=C\c2cn(CC)nc2C)cc(OCC)c1OCC	47	1	1	0.89	0	2
CCOC(=O)c1ccccc1NC(=O)c1c(F)c(F)c(F)c(F)c1F	-4	-1	81*	-1	0	-4
Cn1cnc([N+](=O)[O-])c1N=C(N)N	6	nt	-5	nt	-1	0
COC(=O)Nc1nc(-c2ccccc2)c(C(=O)c2ccc(Cl)cc2)s1	18	-7	0	2	0	-16
SMILES	m-calpain inh	Efa HMGR inh	14-3-3 Bad PPI	ROMK mod	L929 necroptosis	TNF necrop inh
Cn1c(N)c(C(=O)COC(=O)CCC2CCCCC2)c(=O)n(C)c1=O	78*	1	0	1.3	3	1
CCOC(=O)/C(C#N)=C/c1ccc(OC(=O)c2ccccn2)cc1	15	-3	81*[fluorescence artefact?]	nt	2	1
COc1nc(N/N=C/c2ccc(-c3ccccc3[N+](=O)[O-])o2)nc(N2CCOCC2)n1	-22	-3	-8	-1.2	6	-1
Cc1nnc(SC(C)C#N)n1-c1ccccc1 (centres undefined)	-21	12*	-10	-0.0081	1	1
Cc1cccc(C)c1-n1c(C)nn(Cc2ccc([N+](=O)[O-])cc2)c1=O	-23	-5	-20	1.4	-1	0
CC(C)c1ccc(-c2noc(C3CCCN(C(=O)c4ccc(F)cc4F)C3)n2)cc1 (centres undefined)	77*	-2	-6	nt	0	-8
O=C(CSCc1ccc(Cl)cc1)Nc1ccccc1C(=O)N1CCOCC1	-9	2	4	nt	0	-3
Cc1cccc(C)c1Nc1nnc(SCc2nc3ccccc3c(=O)[nH]2)s1	16	-2	-6	-0.56	0	1
COc1ccc(OC)c(CNCCNC(=O)c2ccco2)c1	-20	1	62	0.67	0	1
COc1ccc(OC)c(Cc2nnc(CCC(=O)NCc3ccsc3)o2)c1	-21	9.7*	-2	1.1	6	0
COc1ccc(/C=N/n2c(C)nc3sc(C)c(C)c3c2=O)cc1	-4	nt	-7	nt	0	-1
O=C(O)C1Cc2ccccc2CN1C(=O)CCl (centres undefined)	-15	5	6	0.62	2	0
CCc1[nH]nc2c1C(c1ccc(C)o1)C(C#N)=C(N)O2 (centres undefined)	-17	-6	-4	-2.5	2	-3
Cc1nc(NC(=O)c2ccccc2)sc1-c1csc(Nc2ccc(C(=O)O)cc2)n1	-25	nt	75*	nt	1	-14
COCCCNCCCCOc1c(Cl)cc(C)cc1Br	12	-6	79*	nt	0	-6
O=C(c1csc2c1CCCC2)N1CCN(c2cccc(C(F)(F)F)c2)CC1	33	-4	11	-0.89	0	2
O=C(Nc1nnc(SCc2ccc(F)cc2)s1)c1ccc2ncsc2c1	-19	0	80*	1.8	1	2
Cc1cc(SCn2nnc3ccccc3c2=O)nc2ccccc12	26	115*	9	-0.00012	0	2
CC(OCC(O)CN(C)CCOc1ccccc1)c1ccc(Cl)cc1 (centres undefined)	-2	1	74*	-2.7	0	-2
CCOC(=O)c1c2c(c(=S)n(-c3ccccc3)c1N)CCC2	51*	-5	-11	nt	11	2
COc1ccc(N=c2ssnc2Cl)cc1	-7	16*	29	nt	0	-3
Nc1ccc(C(=O)N/N=C\c2cc(N=Nc3cccc4ccccc34)ccc2O)cc1	-14	-2	77*[fluorescence artefact?]	nt	69	-20
COc1ccc(-n2c(CNc3ccc(C)cc3)nnc2SCC(=O)Nc2nc(-c3ccccc3)cs2)cc1	68*	-5	15	-0.03	0	-1
CCc1ccc2nc(NC(=O)c3ccc4c(=O)[nH]c(CN5CCOCC5)nc4c3)sc2c1	i	-5	94*[fluorescence artefact?]	nt	0	-2
CC(=O)Nc1nc(C)c(-c2csc(Nc3cccc([N+](=O)[O-])c3)n2)s1	-58	-4	87*[fluorescence artefact?]	0.4	6	-21
O=C(N/N=C/c1ccc(O)cc1)/C(=C/c1ccccc1)CCO	3	-10	6	nt	0	-3
COc1ccc(N2CCN(c3nc(NC(C)(C)C)nc(N4CCCCC4)n3)CC2)cc1	65*	-4	-10	0.44	0	-2

Screening data from PubChem BioAssay.
